Assay results: PubChem BioAssay
A number with no mark means an inactive call. For part of these data: Entries with a potency or affinity are not part of this list. Active and inactive are the calls of the source. Unless noted, the rule behind the calls is not given here.

What was measured:
[1] = antimalarial activity against Dd2 strain (AID 2302;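 active = growth inhibition above 50% at the single 2 µM test dose, taken to imply half-maximal potency below 2 µM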;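 note: 0% = DMSO untreated growth and 100% = chloroquine plus artemisinin killed control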); conditions: P. falciparum Dd2 in RBCs, LDH growth readout, 72 h; at 2 µM; active compounds read high
[2] = HepG2 cytotoxicity, primary screen, cytotoxicity control for P. falciparum antimalarial project, cell-based, ATP luminescence (AID 2303;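 active = inhibition above 50%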;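 note: 0% = DMSO wells and 100% = digitonin-killed cells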); conditions: HepG2 viability, 24-48 h, at 10 µM, active compounds read high
[3] = target: L-lactate dehydrogenase (Plasmodium falciparum (isolate CDC / Honduras)) (UniProt Q27743); test: PfLDH activity inhibition – cell lysate, 3D7 strain, counter-screen for P. falciparum growth inhibition project (AID 2304);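 note: 0% = vehicle and 100% = reference inhibitor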; conditions: P. falciparum 3D7 crude extract, LDH APAD/NBT absorbance; at 2 µM; active compounds read high
[4] = inhibition of 3D7 malaria parasite growth – strain 3D7 (AID 2306);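 note: 0% = DMSO wells and 100% = chloroquine plus artemisinin control wells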; conditions: P. falciparum 3D7 erythrocytic growth, LDH absorbance, 72 h; at 2 µM; active compounds read high
[5] = target: Calcium-dependent protein kinase 1 (Plasmodium falciparum (isolate 3D7)) (UniProt P62344); test: PfCDPK1 kinase inhibitors, biochemical, TCAMS library (AID 1159585; cut-off not given, nearly all actives have IC50 up to about 0.98 µM;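 note: inhibitors leave more ATP so luminescence rises with inhibition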); conditions: recombinant PfCDPK1, Kinase-Glo ATP depletion luminescence
[6] = target: Plasmodium falciparum protein kinase 6 (PK6, PF3D7_1337100) (UniProt Q8IDW1); test: PfPK6 kinase inhibitors, biochemical, TCAMS library (AID 1159586); conditions: recombinant PfPK6, Kinase-Glo ATP depletion luminescence
[7] = target: Protein kinase 7 (PK7), Plasmodium falciparum 3D7 (PF3D7_0213400) (UniProt Q7YTF7); test: inhibition of Plasmodium PK7 catalytic activity – biochemical, TCAMS antimalarial set, Kinase-Glo luminescence (AID 1159587); conditions: recombinant PfPK7, Kinase-Glo ATP depletion luminescence
[8] = target: Calcium-dependent protein kinase 4 (Plasmodium falciparum (isolate 3D7)) (UniProt Q8IBS5); test: PfCDPK4 kinase inhibitors, biochemical, TCAMS library (AID 1159588; cut-off not given, nearly all actives have IC50 up to about 0.91 µM); conditions: recombinant PfCDPK4, Kinase-Glo ATP depletion luminescence
Chain of Calcium-dependent protein kinase 4 (Plasmodium falciparum (isolate 3D7)) (Q8IBS5 whole entry, looked up): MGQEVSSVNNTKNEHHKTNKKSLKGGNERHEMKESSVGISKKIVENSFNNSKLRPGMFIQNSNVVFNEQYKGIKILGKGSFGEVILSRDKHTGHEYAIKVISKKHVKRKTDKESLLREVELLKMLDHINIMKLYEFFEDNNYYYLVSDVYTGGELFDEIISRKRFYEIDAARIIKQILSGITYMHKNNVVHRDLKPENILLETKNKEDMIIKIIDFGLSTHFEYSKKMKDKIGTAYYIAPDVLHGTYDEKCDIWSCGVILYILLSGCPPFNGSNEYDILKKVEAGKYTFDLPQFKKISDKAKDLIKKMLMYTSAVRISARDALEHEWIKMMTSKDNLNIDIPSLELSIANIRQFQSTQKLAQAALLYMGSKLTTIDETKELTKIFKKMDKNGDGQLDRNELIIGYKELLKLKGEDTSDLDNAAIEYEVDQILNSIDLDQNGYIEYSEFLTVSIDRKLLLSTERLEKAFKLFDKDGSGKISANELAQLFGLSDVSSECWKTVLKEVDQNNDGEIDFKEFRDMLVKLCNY

Chain of L-lactate dehydrogenase (Plasmodium falciparum (isolate CDC / Honduras)) (Q27743 whole entry, looked up): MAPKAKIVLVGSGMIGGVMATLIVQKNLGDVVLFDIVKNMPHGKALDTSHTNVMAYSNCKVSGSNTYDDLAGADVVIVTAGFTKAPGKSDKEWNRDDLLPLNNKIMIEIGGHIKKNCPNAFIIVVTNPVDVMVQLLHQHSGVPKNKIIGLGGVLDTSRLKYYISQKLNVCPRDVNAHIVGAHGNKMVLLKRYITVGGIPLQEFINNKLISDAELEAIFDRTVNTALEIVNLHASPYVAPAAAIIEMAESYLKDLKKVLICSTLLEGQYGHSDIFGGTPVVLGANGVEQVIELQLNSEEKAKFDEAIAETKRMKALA
Chain of Protein kinase 7 (PK7), Plasmodium falciparum 3D7 (PF3D7_0213400) (Q7YTF7 1-343): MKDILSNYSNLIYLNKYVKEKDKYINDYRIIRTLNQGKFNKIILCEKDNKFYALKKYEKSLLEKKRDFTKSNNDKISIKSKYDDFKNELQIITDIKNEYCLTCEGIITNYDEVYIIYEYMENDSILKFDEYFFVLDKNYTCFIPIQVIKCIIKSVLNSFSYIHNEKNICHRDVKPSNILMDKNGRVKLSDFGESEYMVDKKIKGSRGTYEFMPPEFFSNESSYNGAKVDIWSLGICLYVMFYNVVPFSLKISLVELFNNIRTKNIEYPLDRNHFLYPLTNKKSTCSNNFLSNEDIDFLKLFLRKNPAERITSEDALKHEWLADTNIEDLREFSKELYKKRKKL
Chain of Plasmodium falciparum protein kinase 6 (PK6, PF3D7_1337100) (Q8IDW1 1-305): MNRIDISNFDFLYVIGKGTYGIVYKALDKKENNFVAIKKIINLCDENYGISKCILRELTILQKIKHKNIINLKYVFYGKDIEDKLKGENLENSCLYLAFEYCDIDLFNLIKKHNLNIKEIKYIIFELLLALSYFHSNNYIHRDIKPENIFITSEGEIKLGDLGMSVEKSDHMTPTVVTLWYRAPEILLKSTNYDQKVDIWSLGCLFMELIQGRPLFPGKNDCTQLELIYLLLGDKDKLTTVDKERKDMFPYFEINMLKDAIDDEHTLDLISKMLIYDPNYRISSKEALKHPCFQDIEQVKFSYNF
Chain of Calcium-dependent protein kinase 1 (Plasmodium falciparum (isolate 3D7)) (P62344 whole entry, looked up): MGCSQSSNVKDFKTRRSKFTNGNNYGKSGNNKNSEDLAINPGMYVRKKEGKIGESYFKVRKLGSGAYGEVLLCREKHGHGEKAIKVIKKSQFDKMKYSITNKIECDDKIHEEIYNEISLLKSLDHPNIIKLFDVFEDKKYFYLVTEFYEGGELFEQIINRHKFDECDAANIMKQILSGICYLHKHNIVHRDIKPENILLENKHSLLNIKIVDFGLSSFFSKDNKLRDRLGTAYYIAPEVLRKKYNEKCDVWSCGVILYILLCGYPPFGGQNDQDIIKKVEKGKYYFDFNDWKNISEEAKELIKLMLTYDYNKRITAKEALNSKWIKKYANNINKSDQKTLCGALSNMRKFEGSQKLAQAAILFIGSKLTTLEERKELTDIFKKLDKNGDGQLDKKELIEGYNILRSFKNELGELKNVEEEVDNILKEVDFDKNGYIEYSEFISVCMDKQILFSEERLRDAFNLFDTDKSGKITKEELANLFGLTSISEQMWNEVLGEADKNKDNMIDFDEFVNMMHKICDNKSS

SMILES | growth inhibition [1] | inhibition [2] | inhibition [3] | growth inhibition [4] | outcome [5] | outcome [6] | outcome [7] | outcome [8]
COc1cc(NC(=O)c2nn(CCCN3CCC(N4CCCC4)CC3)cc2-c2ccc(Cl)c(Cl)c2)cc(OC)c1OC | 100% (active) | 76% (active) | -5% | 103% (active) | inactive | inactive | inactive | inactive
COC(=O)CNC(c1ccccc1)c1cc(Br)ccc1NC(=O)c1ccccc1Br (configuration not stated) | 77% (active) | 10% | -1% | 99% (active) | inactive | inactive | inactive | inactive
CN1CCC(N2CCN(Cc3ccc(-c4cccc(-c5nc6ccc(F)cc6[nH]5)c4)cc3)CC2)CC1 | 99% (active) | 67% (active) | -1% | 101% (active) | inactive | inactive | inactive | inactive
Oc1cc2c(cc1CN1CCN(Cc3ccc(Cl)s3)CC1)CCC2 | 76% (active) | 7% | -3% | 98% (active) | inactive | inactive | inactive | inactive
Cc1cc(F)ccc1-c1nc(N(C)CCN(C)C(=O)N(C)c2ccccc2)nc2c1ccc(=O)n2-c1c(F)cccc1F | 77% (active) | -1% | 2% | 87% (active) | inactive | inactive | inactive | inactive
CCOc1ccc(C=CC(=O)Nc2ccc3nc(N4CCOCC4)cc(C)c3c2)cc1OC | 23% | 14% | 5% | 92% (active) | inactive | inactive | inactive | inactive
COc1ccc(O)c(-c2sc(N=C(N)N)nc2-c2ccccc2)c1 | 96% (active) | 2% | -2% | 101% (active) | inactive | inactive | inactive | inactive
Cc1cc(OCCCN2CCN(CCN3CCOCC3)CC2)ccc1NC(=O)COc1ccc(Cl)cc1C(=O)c1cc(Cl)cc(C#N)c1 | 78% (active) | 30% | -3% | 99% (active) | inactive | inactive | inactive | inactive
CCCC1N=C(N)N=C(N)N1c1ccc(CC)cc1 (configuration not stated) | 4% | 11% | 1% | 94% (active) | inactive | inactive | inactive | inactive
O=C(Nc1ccc(Cl)cc1)c1cccc(CN2CCCN(Cc3cccc(O)c3)CC2)c1 | 43% | 14% | 3% | 98% (active) | inactive | inactive | inactive | inactive
CC1(C)N=C(N)N=C(N)N1c1cccc(C(F)(F)F)c1 | 68% (active) | 60% (active) | 0% | 95% (active) | inactive | inactive | inactive | inactive
c1ccc(CNc2nc(NCCc3cnc[nH]3)nc(N3CCCC4CCCCC43)n2)cc1 (configuration not stated) | 100% (active) | -6% | -3% | 98% (active) | inactive | inactive | inactive | inactive
COc1cc2ncnc(Nc3ccc(Br)c(Cl)c3)c2cc1OC | 15% | 22% | 6% | 101% (active) | inactive | inactive | inactive | inactive
CC(C)CCN1CCCN(Cc2ccc(C(=O)Nc3ccc(C(C)(C)C)cc3)cc2)CC1 | 12% | 49% | -1% | 92% (active) | inactive | inactive | inactive | inactive
O=c1cc(NCCCNCc2cccc(OC(F)(F)F)c2)[nH]c2ccccc12 | 72% (active) | -4% | -1% | 97% (active) | inactive | inactive | inactive | inactive
Cc1cc(N(CCN2CCCCC2)CCN2CCCCC2)nc(Nc2ccc(Cl)cc2)n1 | 79% (active) | 19% | -4% | 101% (active) | inactive | inactive | inactive | inactive
N#Cc1ccc2c(c1)CCN(CCC1CCC(NC(=O)Nc3ccncc3)CC1)C2 (configuration not stated) | 3% | 6% | -4% | 85% (active) | inactive | inactive | inactive | inactive
O=C(Nc1ccc(-c2nc3ccccc3[nH]2)cc1)C1CCN(Cc2ccccc2)CC1 | 82% (active) | 12% | 4% | 100% (active) | inactive | inactive | inactive | inactive
CC(C)CNC(=O)CN1C(=O)C(c2ccccc2)(c2ccccc2)N=C1N | 46% | 15% | -1% | 94% (active) | inactive | inactive | inactive | inactive
CC(C)NCc1ccc(-c2ccc(NC(=O)c3cccc(C#N)c3)cc2)cc1 | 77% (active) | 40% | -2% | 99% (active) | inactive | inactive | inactive | inactive

SMILES | growth inhibition [1] | inhibition [2] | inhibition [3] | growth inhibition [4] | outcome [5] | outcome [6] | outcome [7] | outcome [8]
FC(F)(F)c1ccc2nc(-c3ccc(-c4cccc(CNCc5ccccc5)c4)s3)[nH]c2c1 | 83% (active) | 15% | -5% | 102% (active) | inactive | inactive | inactive | inactive
CC1(CCCCN2CCC(c3c[nH]c4cnccc34)CC2)C(=O)Nc2cccc(Cl)c21 (configuration not stated) | -1% | 26% | 0% | 100% (active) | inactive | inactive | inactive | inactive
N#Cc1ccc(C(=O)Nc2ccc(-c3cccc(CN4CCCC4)c3)cc2)cc1 | 1% | 17% | -1% | 89% (active) | inactive | inactive | inactive | inactive
CCn1ccc2c(N3CCCCS3(=O)=O)cc(C(=O)N[C@@H](Cc3ccccc3)[C@H](O)CNC(C)(C)c3cccc(C(F)(F)F)c3)cc21 | 98% (active) | 6% | -4% | 97% (active) | inactive | inactive | inactive | inactive
CO/C(=C\C=C/c1cc2cc(Cl)c(Cl)cc2[nH]1)C(=O)NC1CC(C)(C)N(C)C(C)(C)C1 | 34% | 65% (active) | -1% | 93% (active) | inactive | inactive | inactive | inactive
CS(=O)(=O)c1ccc2c(c1)CCN(CCC1CCC(NC(=O)C(=Cc3cccc(C#N)c3)c3ccc(-c4ccccc4)cc3)CC1)CC2 (configuration not stated) | 13% | 24% | -6% | 99% (active) | inactive | inactive | inactive | inactive
Oc1ccccc1CNCc1ccc(-c2cnc(N3CCCC(c4ccccc4)C3)nc2)cc1 (configuration not stated) | 84% (active) | 6% | -4% | 99% (active) | inactive | inactive | inactive | inactive
O=C(Nc1cccc(Cl)c1)c1cnc(N2CCN(c3ccncc3)CC2)c(Cl)c1 | 97% (active) | 54% (active) | 4% | 101% (active) | inactive | inactive | inactive | inactive
CCN(CC)CCN(Cc1ccc(-c2ccc(C(F)(F)F)cc2)cc1)C(=O)Cn1c(CCc2ccc(F)c(F)c2F)nc(=O)c2ccc(F)cc21 | 46% | 19% | -1% | 98% (active) | inactive | inactive | inactive | inactive
CCC(CC)OC(=O)C(C)c1cccc(C(=O)c2ccccc2)c1 (configuration not stated) | 0% | -8% | 6% | 93% (active) | inactive | inactive | inactive | inactive
COc1ccc(C(=O)Nc2ccc(Cl)cc2C(=O)Nc2ccncc2)cc1 | 29% | 7% | 1% | 91% (active) | inactive | inactive | inactive | inactive
Cc1nc(N)nc(N)c1OCc1ccc(Cl)c(Cl)c1 | 5% | 14% | -2% | 97% (active) | inactive | inactive | inactive | inactive
CC(C)c1ccc(NC(=O)c2ccc(CN3CCCN(CC4CCCCC4)CC3)cc2)cc1 | 34% | 50% (active) | 6% | 90% (active) | inactive | inactive | inactive | inactive
CC(Oc1ccc(Cl)cc1)C(=O)N(C)C1CCN(CCCCCNC(=O)/C=C/c2ccc(Cl)c(Cl)c2)CC1 (configuration not stated) | 10% | 61% (active) | -2% | 85% (active) | inactive | inactive | inactive | inactive
COc1ccc(NC(=O)/C=C/c2ccccc2Cl)cc1OCCN1CCC(Cc2cc3ccccc3[nH]2)CC1 | 8% | 56% (active) | 0% | 92% (active) | inactive | inactive | inactive | inactive
Nc1ncc(-c2ccc3nccc(-c4ccncc4)c3c2)cc1S(=O)(=O)N1CCCCC1 | 100% (active) | 25% | 3% | 100% (active) | inactive | inactive | inactive | inactive
Cc1ccc(Cn2cnc3cc(C(=O)Nc4ccc(-c5cccc(CN(C)C)c5)cc4)ccc3c2=O)o1 | 39% | 22% | 4% | 99% (active) | inactive | inactive | inactive | inactive
COc1ccc(C(=O)NC(Nc2ccc([N+](=O)[O-])cc2)C(Cl)(Cl)Cl)cc1 (configuration not stated) | 83% (active) | 15% | 1% | 95% (active) | inactive | inactive | inactive | inactive
Cc1cc(NC(=O)c2ccsc2)ccc1OC1CCN(Cc2ccc(F)cc2)CC1 | 47% | 9% | -2% | 83% (active) | inactive | inactive | inactive | inactive
